# Measurements reported in PubChem BioAssay (NCATS).
# Inconclusive results are not listed. Entries that show only a call come without a potency. The source made the active and inactive calls. Calls come from the whole dose curve; as a rule, active = well fitted curve in the direction sought with a large enough effect; inconclusive = small, poorly fitted or top-dose-only effect, or another doubt; inactive = no such curve, though single readings can be large; an effect the other way counts as inactive or inconclusive.
# Columns and labels:
# [1] = target: Glutathione peroxidase 1 (Homo sapiens) (UniProt P07203); experiment: Primary qHTS Assay for Inhibitors of Recombinant Selenoprotein Glutathione Peroxidase 1 (GPX1) (AID 1845191); conditions: outcome: dose series up to 48.8 µM; note: nearly all actives have a fitted effect of over 65% in size
# Sequence of Glutathione peroxidase 1 (Homo sapiens) (P07203 whole entry, looked up): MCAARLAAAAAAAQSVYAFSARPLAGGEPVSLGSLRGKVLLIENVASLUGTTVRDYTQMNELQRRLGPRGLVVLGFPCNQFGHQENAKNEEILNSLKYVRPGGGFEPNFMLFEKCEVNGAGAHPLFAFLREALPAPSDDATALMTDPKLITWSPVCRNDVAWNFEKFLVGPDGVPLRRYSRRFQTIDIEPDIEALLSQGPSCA
# Method in brief: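 Recombinant GPX1 (10 nM final) was preincubated with compound for 30 min at room temperature, then reacted with 1 mM GSH, 0.5 mM CHP, 0.5 mM NADPH and 100 nM glutathione reductase; NADPH fluorescence (340/450 nm) was read at 0 and 15 min.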
# [2] = target: Phospholipid hydroperoxide glutathione peroxidase GPX4 (Homo sapiens) (UniProt P36969); experiment: Primary qHTS Assay for Inhibitors of Recombinant Selenoprotein Glutathione Peroxidase 4 (GPX4) (AID 1845192); note: nearly all actives have a fitted effect of over 65% in size
# Sequence of Phospholipid hydroperoxide glutathione peroxidase GPX4 (Homo sapiens) (P36969 whole entry, looked up): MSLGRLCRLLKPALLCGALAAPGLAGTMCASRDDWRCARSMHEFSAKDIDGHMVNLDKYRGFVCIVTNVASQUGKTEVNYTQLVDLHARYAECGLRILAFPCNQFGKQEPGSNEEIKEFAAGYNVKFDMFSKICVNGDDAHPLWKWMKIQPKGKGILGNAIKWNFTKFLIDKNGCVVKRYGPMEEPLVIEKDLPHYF
# Method in brief: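 GR-coupled readout: 100 nM GR, 1 mM GSH, 0.5 mM NADPH; NADPH fluorescence (ex 340/em 450 nm) read at t=0 and after 15 min RT. GPX4 200 nM, preincubated 30 min with compound; substrate 0.5 mM CHP.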
# [3] = NCATS anti-infectives library activity on HEK293 viability as a counter-qHTS vs the C. elegans viability qHTS (AID 1745854);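 note: HEK293 cells exposed to compounds for 24 hr before the viability read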
# Method in brief: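 Compounds were acoustically plated (several concentrations, 1:5, final up to 41.7 uM), then 1500 HEK293 cells added per well and incubated 24 hr at 37C, 5% CO2. CellTiter-Glo was added and luminescence read after 10 min.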
# [4] = target: Nuclear receptor subfamily 1 group I member 3 (Homo sapiens) (UniProt Q14994); experiment: Primary qHTS for antagonist of constitutive androstane receptor (CAR) against the NCATS DSHEA and TCM libraries (AID 1794836); note: series mostly up to about 40 µM
# Sequence of Nuclear receptor subfamily 1 group I member 3 (Homo sapiens) (Q14994 whole entry, looked up): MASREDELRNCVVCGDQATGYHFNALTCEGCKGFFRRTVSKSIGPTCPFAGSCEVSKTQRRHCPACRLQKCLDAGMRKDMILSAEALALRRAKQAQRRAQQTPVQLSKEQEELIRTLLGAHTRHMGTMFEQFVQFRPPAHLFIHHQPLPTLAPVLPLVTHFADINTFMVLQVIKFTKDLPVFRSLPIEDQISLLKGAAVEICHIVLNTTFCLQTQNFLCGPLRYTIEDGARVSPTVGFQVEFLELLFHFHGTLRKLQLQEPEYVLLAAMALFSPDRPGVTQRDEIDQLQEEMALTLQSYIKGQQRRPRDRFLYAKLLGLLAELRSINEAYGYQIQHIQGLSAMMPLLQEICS
# Method in brief: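 HepG2 cells stably carrying hCAR and a CYP2B6 luciferase reporter (2,500 cells/well) attached for 5 h, then received compounds with 48 uM CITCO for 24 h at 37C. ONE-Glo luminescence read antagonism; CellTiter-Fluor (405/540 nm) gave viability.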
# [5] = target: Metallo-beta-lactamase type 2 (Klebsiella pneumoniae) (UniProt C7C422); experiment: qHTS to identify inhibitors of the New Delhi Metallo-beta-lactamase (NDM): assay validation screen against the NCATS LOPAC Collection (AID 1794843);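 note: nitrocefin turnover by NDM-1 measured as 485 nm absorbance at plateau; series mostly up to about 38 µM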
# Sequence of Metallo-beta-lactamase type 2 (Klebsiella pneumoniae) (C7C422 whole entry, looked up): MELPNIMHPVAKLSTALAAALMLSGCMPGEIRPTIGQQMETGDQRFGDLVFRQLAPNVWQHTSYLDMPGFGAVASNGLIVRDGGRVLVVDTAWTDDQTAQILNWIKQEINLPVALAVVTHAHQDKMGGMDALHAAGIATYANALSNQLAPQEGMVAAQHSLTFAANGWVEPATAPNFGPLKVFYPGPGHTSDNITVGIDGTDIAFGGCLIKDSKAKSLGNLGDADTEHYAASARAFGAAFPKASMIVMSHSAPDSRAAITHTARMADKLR
# Method in brief: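 Enzyme 2 nM final, 50 mM HEPES pH 7.0, 1 uM ZnSO4, 0.01% Tween20; cpds in DMSO, preincub w/ enzyme; + nitrocefin (50 uM stock); A485 at plateau; no-enzyme column as blank.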
structure (smiles),measurement,setting,value
O=C(NC(=O)c1c(F)cccc1F)Nc1cc(Cl)c(OC(F)(F)C(F)C(F)(F)F)cc1Cl (stereo not given),outcome,[1],inactive
same,Potency,[2],inactive
CC(Cc1ccccc1)NCc1ccccc1Cl (stereo not given),outcome,[1],inactive
same,Potency,[2],inactive
Cc1nnc2n1-c1sc(CCC(=O)N3CCOCC3)cc1C(c1ccccc1Cl)=NC2,outcome,[1],inactive
same,Potency,[2],inactive
O=C(CCCN1CCC(n2c(=O)[nH]c3ccccc32)CC1)c1ccc(F)cc1,outcome,[1],inactive
same,Potency,[2],inactive
C[C@@H]1CC[C@H]2[C@@H](C)C(=O)O[C@@H]3O[C@@]4(C)CC[C@@H]1[C@]32OO4,outcome,[3],inactive
same,outcome,[1],inactive
same,Potency,[2],inactive
COP(=S)(OC)Oc1ccc(S(N)(=O)=O)cc1,outcome,[1],inactive
C[C@@H]1O[C@@H](O[C@@H]2C=C3CC[C@@H]4[C@H](CC[C@]5(C)[C@@H](c6ccc(=O)oc6)CC[C@]45O)[C@@]3(C)CC2)[C@H](O)[C@H](O)[C@H]1O,outcome,[1],inactive
same,Potency,[2],inactive
COc1ccc2cc3[n+](cc2c1OC)CCc1cc2c(cc1-3)OCO2,outcome,[4],inactive
Nc1nc2ncc(CNc3ccc(C(=O)N[C@@H](CCC(=O)O)C(=O)O)cc3)nc2c(=O)[nH]1,outcome,[4],inactive
OC[C@H]1O[C@@H](OCCc2ccc(O)cc2)[C@H](O)[C@@H](O)[C@H]1O,outcome,[4],inactive
CCN(CC)Cc1nccn1-c1ccc([N+](=O)[O-])cc1C(=O)c1ccccc1Cl,outcome,[1],inactive
same,Potency,[2],inactive
CC[C@]1(O)CC[C@H]2[C@@H]3CCC4=CCCC[C@@H]4[C@H]3CC[C@@]21C,outcome,[1],inactive
NC(=O)CN1CCCC1=O,outcome,[5],inactive
same,outcome,[1],inactive
same,Potency,[2],inactive
Clc1ccc(CSC(Cn2ccnc2)c2ccc(Cl)cc2Cl)cc1 (stereo not given),outcome,[1],inactive
same,Potency,[2],inactive
